The source made the active and inactive calls.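 The calls were made as follows, unless noted: active = NADPH fluorescence slope more negative than the mean of all samples by about 3 SD, 99.7% confidence; inactive = the rest.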

The nature of test [1]: inhibitors of TNFa-induced NFkB p65 translocation, primary screen, imaging, HUVEC, MLSMR starter and 10KST1 sets (AID 438;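 active = inhibition above 20% together with a positive visual image hit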;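 also: compound added about 3h40 before a 20 min TNFalpha stimulation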;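 as to inhibition: signal is the nuclear over cytoplasmic p65 intensity ratio per well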). Conditions: HUVEC TNFa-induced p65 nuclear translocation; cell count: measured here: nuclei count (cytotoxicity indicator), at 2.08 µM; inhibition: at 2 µM, stronger effect = higher value, 0% TNFa-plus-vehicle, 100% no-TNFa wells.
The nature of test [2]: reduction of polyQ htt aggregates in cells – imaging, exon1htt(103Q)mCFP cells, high-content imaging, primary screen (AID 483;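 active = visual image review flags a hit and inhibition of aggregation exceeds 20%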;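 also: compound exposure lasted 3 days before fixation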;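 as to nuclei count: percent of the per-plate median nuclei count of sample wells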). The note with it: exon1htt(103Q)mCFP cell line, aggregate imaging, at 2 µM; inhibition of aggregation: stronger effect = higher value; nuclei count: measured here: cell count, toxicity.
Test [3] is described as follows: endothelial E-selectin expression blockers – imaging, HUVEC, immunofluorescence, MLSMR starter and 10KST1 sets, primary screen (AID 487;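 active = visually confirmed hit in the image check and inhibition above 20%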;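 as to inhibition: signal is fraction of cell area covered by stained E-selectin grains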;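 as to nuclei count: 100% = median nuclei count of all wells on the same plate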). Conditions: HUVEC TNFalpha-induced E-selectin immunofluorescence imaging, at 2 µM; inhibition: stronger effect = higher value; nuclei count: measured here: cell number, toxicity.
Test [4] has as its target Voltage-gated potassium channel subunit beta-2 (Rattus norvegicus) (UniProt P62483). The test is described as follows: inhibitors of rat Kvbeta2 reductase activity – biochemical, NADPH fluorescence, primary screen (AID 622;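 active = fluorescence slope higher than the sample average by over 3 SD, cut at about -0.22 in these data, passing the limit was not always enough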;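 also: slope of raw intensity against log time taken from 70 to 1610 s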). The note with it: recombinant KvBeta, 4-cyanobenzaldehyde reduction, at 10 µM, stronger effect = higher value.
Test [5] has the same target. The test is described as follows: enhancers of rat Kvbeta2 NADPH turnover – biochemical, NADPH fluorescence, primary screen (AID 623).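 Also: fluorescence intensity change per second fitted from 20 to 320 s.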 The note with it: Recombinant KvBeta, NADPH fluorescence decrease slope, 10 min; at 10 µM; stronger effect = lower value.
Test [6] deals with Alpha-2C adrenergic receptor (Homo sapiens) (UniProt P18825). As to the kind of experiment: compounds altering alpha2C-coupled GIRK flux – cell-based, HEK293 alpha2C/GIRK1/2, thallium flux, primary screen (AID 624;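 active = fluorescence slope after compound addition differing from the mean of all screened samples at 99.7% confidence, in either direction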;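 also: slope of fluorescence ratio to pre-addition baseline per second over 15 to 24 s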). Conditions: thallium flux BTC fluorescence, at 10 µM, actives lie on both sides.
Sequence of Alpha-2C adrenergic receptor (Homo sapiens) (P18825 whole entry, looked up): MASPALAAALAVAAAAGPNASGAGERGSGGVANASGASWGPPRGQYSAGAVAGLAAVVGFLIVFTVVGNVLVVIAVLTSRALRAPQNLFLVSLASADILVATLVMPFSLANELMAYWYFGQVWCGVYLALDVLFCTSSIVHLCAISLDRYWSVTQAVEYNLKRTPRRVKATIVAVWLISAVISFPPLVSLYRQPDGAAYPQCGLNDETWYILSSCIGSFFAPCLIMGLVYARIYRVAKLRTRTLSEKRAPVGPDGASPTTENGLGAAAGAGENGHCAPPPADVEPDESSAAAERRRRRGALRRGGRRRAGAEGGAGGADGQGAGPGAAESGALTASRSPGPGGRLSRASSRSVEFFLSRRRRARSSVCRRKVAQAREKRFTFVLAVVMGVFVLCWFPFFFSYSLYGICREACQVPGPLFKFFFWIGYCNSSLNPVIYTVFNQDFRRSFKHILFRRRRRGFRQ
Test [7] can be described thus: blockers of RIG-like receptor reporter activation – cell-based, Sendai virus stimulus, luciferase, 10K MLSCN set, TLR/RLR signaling modifier project, primary screen (AID 602276;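 active = inhibition at or above 50% at 10 µM; inactive = inhibition below 50%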;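 also: firefly luciferase from ISG56 promoter only with Renilla not read in this screen; 0% = Sendai virus plus DMSO and 100% = medium plus DMSO without virus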). The note with it: HEK293 RL24 IRF3 luciferase reporter, at 10 µM, stronger effect = higher value. For orientation: Reporter assays use an easily measured gene product as a stand-in for the process of interest.

Test [8] can be described thus: TLR3 IRF3 reporter activation blockers – cell-based, poly I:C stimulus, luciferase, 10K MLSCN set, primary screen (AID 602277;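 active = inhibition of the reporter signal at or above 50%; inactive = inhibition below 50%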). The note with it: HEK293-TLR3 RL24 IRF3 luciferase reporter, at 10 µM, stronger effect = higher value.

Sequence of Voltage-gated potassium channel subunit beta-2 (Rattus norvegicus) (P62483 whole entry, looked up): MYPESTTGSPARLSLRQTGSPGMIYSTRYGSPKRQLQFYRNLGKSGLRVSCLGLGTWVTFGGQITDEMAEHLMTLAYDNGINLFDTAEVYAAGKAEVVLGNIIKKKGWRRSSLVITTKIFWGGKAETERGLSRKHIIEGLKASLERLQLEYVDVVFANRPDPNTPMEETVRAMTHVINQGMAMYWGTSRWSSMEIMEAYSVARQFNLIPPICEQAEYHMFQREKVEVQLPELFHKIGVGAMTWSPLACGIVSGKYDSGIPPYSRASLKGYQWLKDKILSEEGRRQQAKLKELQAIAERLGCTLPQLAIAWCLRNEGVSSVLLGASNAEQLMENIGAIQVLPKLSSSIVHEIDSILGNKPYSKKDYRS

Consider `COc1nnc(-c2ccc(C)c(S(=O)(=O)NCCO)c2)c2ccccc12`, for which, in test [1], the cell count was 325. Further, the inhibition (usually the drop in the measured response relative to a control, in per cent) in test [1] is -2.7% (inactive); in test [3], -17.6% (inactive); in test [7], 1.8% (inactive); in test [8], 28.9% (inactive). Further, in test [2], the inhibition of aggregation was 11.7% (inactive). For the same compound, the nuclei count in test [2] came to 75.4%; in test [3] it was 95.3%. Moreover, in test [4], the fluorescence slope is -0.424 (inactive). For the same compound, the NADPH fluorescence slope in test [5] is 1e-05 (inactive). The slope in test [6] was 0.0039 (inactive).

With `Cc1nn(-c2ccccc2)c(Cl)c1C(=O)NCC(=O)O`, the cell count in test [1] came out at 296. Besides, the inhibition in test [1] is 3.9% (inactive); in test [3] it was -22.6% (inactive); in test [7], 11.2% (inactive); in test [8], 25.8% (inactive). Moreover, in test [2], the inhibition of aggregation was -6.8% (inactive). For the same compound, the values for the nuclei count in test [2] and in test [3] were 100% and 117%, respectively. Further, the fluorescence slope in test [4] was -0.399 (inactive). Besides, in test [5], the NADPH fluorescence slope is -6.1e-05 (inactive). In addition, the slope in test [6] was 0.00396 (inactive).

Consider `CCOc1ccc(N(CC(=O)Nc2cccc(OC)c2)S(=O)(=O)c2c(C)noc2C)cc1`, for which, in test [1], the cell count turned out to be 490. Also, the inhibition was -7.9% (inactive) in test [1], -27% (inactive) in test [3], 24.2% (inactive) in test [7] and 22.1% (inactive) in test [8]. In addition, the inhibition of aggregation in test [2] is 18.7% (inactive). For the same compound, the values for the nuclei count in test [2] and in test [3] were 67% and 109%, respectively. For the same compound, the fluorescence slope in test [4] was -0.518 (inactive). Also, the NADPH fluorescence slope in test [5] was -2.7e-05 (inactive). Moreover, in test [6], the slope was 0.00799 (inactive).

Turning to `O=C(NCC(c1cccnc1)N1CCN(c2ccc(F)cc2)CC1)c1ccc(F)cc1` (stereo not drawn), in test [1], the cell count worked out at 346. The inhibition in test [1] is 7.4% (inactive); in test [3], -33.2% (inactive); in test [7] it was 1.86% (inactive); in test [8], 6.23% (inactive). For the same compound, the inhibition of aggregation in test [2] is -9.9% (inactive). Further, the figures for the nuclei count in test [2] and in test [3] were 84% and 96.5%, respectively. Further, in test [4], the fluorescence slope is -0.596 (inactive). In test [5], the NADPH fluorescence slope is -4.6e-05 (inactive). Moreover, in test [6], the slope is 0.00545 (inactive).

Take `CCOc1ccccc1OCC(=O)NCc1ccco1`: the cell count in test [1] turned out to be 375. Further, the inhibition in test [1] is -3.4% (inactive); in test [3] it was -16.4% (inactive); in test [7], 11.5% (inactive); in test [8], 9.81% (inactive). For the same compound, the inhibition of aggregation in test [2] is 2.9% (inactive). Further, the nuclei count in test [2] is 101%; in test [3], 92%. The fluorescence slope in test [4] is -0.409 (inactive). The NADPH fluorescence slope in test [5] was -4.3e-05 (inactive). The slope in test [6] is 0.00437 (inactive).

On to `CC(C)c1nnc(NC(=O)c2cnccn2)s1`, for which the cell count in test [1] was determined as 425. In addition, the inhibition is -0.5% (inactive) in test [1], -38.5% (inactive) in test [3], -7.98% (inactive) in test [7] and -13.6% (inactive) in test [8]. The inhibition of aggregation in test [2] was -3.7% (inactive). The values for the nuclei count in test [2] and in test [3] were 103% and 105%, respectively. The fluorescence slope in test [4] is -0.479 (inactive). For the same compound, the NADPH fluorescence slope in test [5] was -4.7e-05 (inactive). For the same compound, the slope in test [6] is 0.00644 (inactive).

For the compound `CCCCCOC(=O)C1=C(C)N(C)C(=O)NC1c1cc(Br)c(O)c(OC)c1` (stereo not drawn), in test [1], the cell count worked out at 563. Also, the inhibition in test [1] is -9.9% (inactive); in test [3], 25.8% (inactive); in test [7], 1.53% (inactive); in test [8] it was 21.1% (inactive). Further, the inhibition of aggregation in test [2] is -39.7% (inactive). Further, the nuclei count in test [2] and in test [3] was 105% throughout. In addition, in test [4], the fluorescence slope was -0.624 (inactive). Also, the NADPH fluorescence slope in test [5] is 5.7e-06 (inactive). Also, in test [6], the slope is 0.0067 (inactive).

On to `CCOc1ccccc1C1NC(=O)NC(C)=C1C(=O)OC1CCCC1C` (stereo not drawn), for which, in test [1], the cell count was 686. Moreover, the inhibition was 2.9% (inactive) in test [1], 13.9% (inactive) in test [3], 16.6% (inactive) in test [7] and 22.2% (inactive) in test [8]. Besides, the inhibition of aggregation in test [2] is -3.3% (inactive). The nuclei count in test [2] came out at 103%; in test [3], 99.1%. Besides, in test [4], the fluorescence slope is -0.488 (inactive). Besides, the NADPH fluorescence slope in test [5] was -5e-05 (inactive). Moreover, the slope in test [6] is 0.00539 (inactive).

Values taken from PubChem BioAssay.
